# Rows were chosen to be rich in hits. Some 7% of all compounds tested hit in one or more screens of this group.
# JMJD2A Tudor inh: blocks the human JMJD2A Tudor domain; O75164; AlphaScreen JMJD2A-Tudor / H3K4me3 peptide binding; Potency, µM (titrated, usually from 114 µM), inactives show at the top dose activity change, negative = inhibition, most hits filed as inhibitors; 390,000 compounds, 4.4% hits; AID 504339; also: potency is read from the fitted curve at half-maximal effect; % is scaled to controls: 0 for no effect and ±100 for the full control effect; nearly all actives have a fitted effect of over 50% in size
# HP1b binding inh: inhibitors of HP1-beta chromodomain binding to methylated histone tails. AlphaScreen HP1-beta / biotin-H3K9me3 peptide binding. Potency, µM (doses to about 114 µM), for inactives: at the top dose activity change, negative = inhibition, most hits filed as inhibitors. 390,000 compounds, 0.56% hits. AID 540317; also: potency is read from the fitted curve at half-maximal effect; nearly all actives have a fitted effect of over 70% in size
#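 Compound inhibition of the preformed complex between 50 nM HP1-beta and 50 nM biotinylated H3K9me3 peptide was read by AlphaScreen. Buffer was PBS pH 7.4 with 0.01% Tween-20. Incubations ran 30 min at room temperature, with 10 ug/mL donor/acceptor beads.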
# BAZ2B block: inhibitors of human BAZ2B bromodomain | Q9UIF8 | AlphaScreen BAZ2B-H3K14Ac peptide displacement | Potency, µM (doses to about 114 µM), without a hit: top-dose activity change, negative = inhibition, usual class: inhibitors | 360,000 compounds, 4.4% hits | AID 504333; also: potency is read from the fitted curve at half-maximal effect; % is scaled to controls: 0 for no effect and ±100 for the full control effect; nearly all actives have a fitted effect of over 60% in size
#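 BAZ2B 50 nM plus b-H3(5-23)K14Ac 50 nM, PBS pH 7.4/0.01% Tween-20, 30 min RT; compound added (max 110 uM), 30 min RT; streptavidin donor/Ni-chelate acceptor beads 10 ug/mL final, 20 min dark; AlphaScreen read.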
# GCN5L2 inh: GCN5L2 (KAT2A) acetyltransferase inhibition; 390,000 compounds, 0.21% hits; Q92830; GCN5L2 HAT assay, ThioGlo1 CoA-SH fluorescence; Potency, µM (doses to about 58.9 µM), without a hit: at the highest dose activity change, negative = inhibition, actives largely listed as inhibitors; AID 504327; also: potency is read from the fitted curve at half-maximal effect; % is scaled to controls: 0 for no effect and ±100 for the full control effect
#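 Enzyme at 20nM final was mixed with library compounds for 15 min at room temperature. Peptide H3(1-25) at 75uM, acetyl-CoA at 70uM and ThioGlo1 at 50uM were then added. Plates were read immediately and after 20 min (Ex340nm/Em540nm).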
# PLK1 PBD inh: blocks phosphopeptide binding to human PLK1 polo-box domain | P53350 | Plk1 PBD binding of FITC phosphopeptide, fluorescence polarization | Potency, µM, inactives show max response, negative = inhibition, actives largely listed as inhibitors | 360,000 compounds, 2.8% hits | AID 720504; also: potency is read from the fitted curve at half-maximal effect; series mostly up to about 57 µM; % is scaled to controls: 0 for no effect and ±100 for the full control effect; nearly all actives have a fitted effect of over 65% in size
# Target sequence (P53350 whole entry, looked up, the tested form may be a part): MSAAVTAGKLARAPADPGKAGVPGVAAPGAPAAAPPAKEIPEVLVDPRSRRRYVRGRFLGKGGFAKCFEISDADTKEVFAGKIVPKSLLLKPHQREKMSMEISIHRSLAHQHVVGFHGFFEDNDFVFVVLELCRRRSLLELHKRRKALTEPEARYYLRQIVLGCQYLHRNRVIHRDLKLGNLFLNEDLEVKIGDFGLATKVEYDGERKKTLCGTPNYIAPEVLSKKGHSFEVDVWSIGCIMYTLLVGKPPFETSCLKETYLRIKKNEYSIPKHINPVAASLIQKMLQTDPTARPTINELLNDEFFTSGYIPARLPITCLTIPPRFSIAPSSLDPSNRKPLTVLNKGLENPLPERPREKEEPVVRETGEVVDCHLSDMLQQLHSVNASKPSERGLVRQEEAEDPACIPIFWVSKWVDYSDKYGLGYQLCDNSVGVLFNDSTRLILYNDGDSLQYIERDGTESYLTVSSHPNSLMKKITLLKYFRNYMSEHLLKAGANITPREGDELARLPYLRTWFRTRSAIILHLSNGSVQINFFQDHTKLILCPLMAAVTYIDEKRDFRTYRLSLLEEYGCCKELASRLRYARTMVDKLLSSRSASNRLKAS
# PI5P4K alpha inh: PI5P4K alpha (human) kinase inhibition; P48426; PI5P4Kalpha enzyme, ADP-Glo luminescence, 60 min; hits give low values; max response, %; 330,000 compounds, 1.2% hits; active = max response of -50% or lower; inconclusive = between -30% and -50%; inactive = -30% or higher; also: value at the top dose of about 77 µM; % is scaled to controls: 0 for no effect and ±100 for the full control effect
#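 Quantitative HTS of the MLSMR library against PI5P4Kalpha with substrate. ATP added last at 5 microM final; room temperature, 60 minutes. Remaining ATP depleted, ADP converted and read as luminescence.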
# The depositor's hits bear a star; ? = inconclusive; . = no result shown; [ ] = remark or other dose. Unless noted, calls follow the shape of the dose curve; as a rule, active = well fitted curve in the direction sought with a large enough effect; inconclusive = small, poorly fitted or top-dose-only effect, or another doubt; inactive = no such curve, though single readings can be large; an effect the other way counts as inactive or inconclusive.
SMILES,JMJD2A Tudor inh,HP1b binding inh,BAZ2B block,GCN5L2 inh,PLK1 PBD inh,PI5P4K alpha inh
COc1ccc(-n2c(C)cc(C(=O)Cn3c(NCCO)nc4ccccc43)c2C)cc1,?,?,50µM*,-4%,-1%,1
CCOc1ccccc1N1CCN(C(=O)NC2CCCCC2)CC1,-7%,16%,-25%,0%,-13%,0
CCN(CC(=O)NCc1ccc(F)cc1)C(=O)CN1CCN(c2ccc(OC)cc2)CC1,0.89µM*,18µM*,18µM*,-3%,2%,-5
Cc1ccccc1N=Nc1c(O)[nH]c2ccccc12,?,-5%,.,.,?,-7
CN1CCC(N2CCN(C3CN(Cc4cn(Cc5cccc(C(F)(F)F)c5)nn4)S(=O)(=O)C3)CC2)CC1 (centres undefined),.,.,.,.,-7%,1
CCOC(=O)c1c(-c2ccc(F)cc2)csc1NC(=O)C1CCCO1 (centres undefined),23%,4%,8%,-4%,27µM*,?
C=CCc1cc(Cl)ccc1OCCn1ccnc1,20µM*,?,50µM*,-4%,-7%,-1
CC(C)C[C@@H](CN)NC(=O)c1nc[nH]c1C(=O)N[C@@H](Cc1ccccc1)C(=O)CNC[C@H](C)NC(=O)c1nc[nH]c1C(=O)N[C@@H](CC(=O)O)C(=O)O,?,63%,.,.,-8%,1
Cc1cc2c(cc3c(SCc4ccc(Cl)cc4)nnc(C)n32)o1,?,-14%,28µM*,-13%,.,.
CCOc1cccc(C(=O)NC(=S)Nc2cccc(NC(=O)c3ccccc3Cl)c2)c1,-8%,6%,79µM*,-6%,1%,-7
Cn1c(C(O)C(O)c2ccccc2)nc2ccccc21 (centres undefined),-7%,37%,-3%,-11%,-1%,3
Cc1ccc(NC(=S)N/N=C2\CC(C)(C)Oc3ccc(O)cc32)cc1,-32%,1%,0%,7%,-1%,4
CCN1CCN(CCOc2ccccc2OCc2ccccc2)CC1,13µM*,?,22µM*,2%,-12%,-1
CC(C)CC(C(=O)O)N1C(=O)C2C3CC(C2C1=O)C1C(c2ccccc2)c2sc(=O)[nH]c2SC31 (centres undefined),-19%,3%,7%,0%,17µM*,-3
CCOC(=O)C1CCCN(C(=O)Cn2cnc3c2c(=O)n(C)c(=O)n3C)C1 (centres undefined),1%,36%,3%,3%,-6%,.
CCCc1cc(=O)oc2cc(C)c3c(C(C)(C)C)coc3c12,12%,10%,-19%,-9%,.,.
Cc1ccc(C2CC(=O)NC(SCc3ccccc3)=C2C#N)o1 (centres undefined),?,-11%,32µM*,-5%,-26%,.
C/C(=N\OC(=O)Nc1ccc(Cl)cc1)c1ccc(F)c(F)c1,14%,31%,-3%,-1%,1%,10
Cc1ccc(C2/C(=C(/O)c3ccccc3)C(=O)C(=O)N2CCN2CCOCC2)o1 (centres undefined),-29%,35%,-30%,?,-8%,1
Nc1nnc(CC(=O)N/N=C/c2ccc(-c3ccc(Cl)cc3Cl)o2)s1,-28%,30%,-7%,7%,-15%,-4
CCOc1ccc(NS(=O)(=O)c2ccc(C(=O)NNC(=O)c3ccccc3O)cc2)cc1,-27%,11%,11%,-4%,-7%,-3
CS(=O)(=O)N(CC(=O)NCc1ccc(Cl)cc1)C1CCCCC1,-35%[11.4 µM],?,5%,0%,3µM*,?
COc1cccc2c1C(=O)c1c(O)c3c(c(O)c1C2=O)CC(O)(C(C)=O)CC3OC1CC(O)C(O)C(C)O1 (centres undefined),?,?,.,.,9.5µM*,-12
CCN(CC)CCC(c1ccc(OC)cc1)c1c(O)cc(OC)cc1OC (centres undefined),?,-5%,-3%,-11%,-10%,7
COc1ccc(CN(C)C(=O)CNC(=O)c2sc3ccccc3c2Cl)c(OC)c1OC,89µM*,-17%,.,.,2%,3
SMILES,JMJD2A Tudor inh,HP1b binding inh,BAZ2B block,GCN5L2 inh,PLK1 PBD inh,PI5P4K alpha inh
CSc1ccccc1NC(=O)CN(C)Cc1ccc(Br)cc1,78%,120%,79%,-6%,-7%,22
Cc1ccc(C)n1N1C(=O)/C(=C\c2ccc(Cl)cc2)SC1=S,40µM*,-68%,2.8µM*,-23%,-9%,1
O=C(NNS(=O)(=O)c1ccc([N+](=O)[O-])cc1)C(=O)Nc1cccc(C(=O)O)c1,?,37%,56µM*,-4%,?,?
CCC(C)(C)C1CCC(NC(=O)N2CCN(c3ccccc3O)CC2)CC1 (centres undefined),79µM*,-3%,-10%,1%,?,4
COc1ccccc1NC(=O)CSc1ncc(CO)n1Cc1ccc(F)cc1,?,1%,?,0%,9.5µM*,-8
CC(C)Oc1ccc(CCc2nnc(SC(C)C(=O)O)n2-c2ccccc2)cc1 (centres undefined),56µM*,26%[57 µM],2%,-2%,?,-5
COc1cc(/C=N/n2c(C3CCCCC3)n[nH]c2=S)cc(Br)c1O,13µM*,18%,-29%,-8%,-7%,-62*
O=C(NC1CC1)c1ccc(NS(=O)(=O)c2ccc(F)cc2)cc1,3%,44%,-27%,1%,-3%,3
Cc1ccccc1Nc1nc(-c2sc(NC(=O)c3cccc(Cl)c3)nc2C)cs1,.,.,89µM*,-1%,.,.
CCC(CC)COC(=O)C(C#N)c1nc2ccccc2nc1N1CCN(CC)CC1 (centres undefined),?,7%,35µM*,-1%,-1%,.
O=C(NCc1ccccc1)C1CCCN(S(=O)(=O)c2ccc(F)cc2)C1 (centres undefined),4%,28%,-4%,-1%,3%,-5
Cn1c(=O)n(C)c2cc(NC(=O)CCc3ccccc3)c(Br)cc21,-3%,30%,50µM*,-1%,4%,-1
Cc1ccc(NC(=O)CNCc2ccccc2Cl)cc1S(=O)(=O)N(C)C,3.2µM*,32µM*,50µM*,-13%,-1%,5
CCN(CC)CCNC(=O)c1ccc2c(c1NCCO)C(=O)c1ccccc1C2=O,?,?,40µM*,-2%,-4%,-1
CCNc1ccccc1CP(=O)(c1ccccc1)c1ccccc1O (centres undefined),50µM*,32µM*,40µM*,-15%,21µM*,?
O=C(O)C(=O)/C(=C\c1ccc(Cl)cc1)c1ccc2ccccc2n1,22µM*,38%,?,-6%,?,1
CCOc1ccc(CNCc2c(C(=O)O)n(Cc3ccccc3C)c3cc(OC)ccc23)cc1OC,-10%,25%,-16%,-3%,.,.
CC(=O)c1ccc(N2C(=O)C3C(C2=O)C(C(=O)c2ccc(Cl)cc2)N2CCCC32)cc1 (centres undefined),-18%[11.4 µM],-16%,?,-17%,11µM*,-54*
CCc1ccc(-n2c(=O)c3c4c(sc3n(Cc3ccccc3C#N)c2=O)CCC4)cc1,0%,25%,5%,0%,.,.
CCC(=O)Nc1c(C)c(CC)nc2ccccc12,-10%,36%,-5%,-7%,-7%,.
O=C1[C@@H]2Cc3c([nH]c4ccccc34)C(c3ccccc3)N2C(=O)CN1C1CCN(Cc2ccccc2)CC1 (some centres undefined),?,-5%,32µM*,-7%,-9%,3
C=C1C(C(=O)Nc2ccc(OC)cc2)C1C(=O)Nc1ccc(OC)cc1 (centres undefined),-4%,2%,?,-5%,-11%,1
